# Laboratory results as given in PubChem BioAssay (EPA / NIEHS).
# The source made the active and inactive calls. Rule for the calls: active = hit-call score of the fitted dose curve at least 0.9, where 1 is the maximum; inactive = score below 0.9.
# Target: Signal transducer and activator of transcription 3 (Homo sapiens) (UniProt P40763)
# Experiment: ATG_STAT3_CIS: Attagene CIS-FACTORIAL HepG2 Assay for human Signal Transducer and Activator of Transcription 3 (STAT3) (AID 2282963)
# Conditions: HepG2, Attagene cis-factorial STAT3 reporter transcription; actives raise or lower the signal
# Procedure: ATG_CIS is a cell-based, multiplexed-readout assay that uses HepG2, a human liver cell line, with measurements taken at 24 hours after chemical dosing in a 24-well plate.ATG_STAT3_CIS is one of 52 assay component(s) measured or calculated from the ATG_CIS assay. It is designed to make measurements of mRNA induction, a form of inducible reporter, as detected with fluorescence intensity signals by Reverse transcription polymerase chain reaction (RT-PCR) and Capillary electrophoresis technology.Data from the assay component ATG_STAT3_CIS was analyzed into 1 assay endpoint. This assay endpoint, ATG_STAT3_CIS, was analyzed with bidirectional fitting relative to DMSO as the negative control and baseline of activity. Using a type of inducible reporter, measures of mRNA for gain or loss-of-signal activity can be used to understand the reporter gene at the transcription factor-level as they relate to the gene STAT3. Furthermore, this assay endpoint can be referred to as a primary readout, because this assay has produced multiple assay endpoints where this one serves a reporter gene function. To generalize the intended target to other relatable targets, this assay endpoint is annotated to the dna binding intended target family, where the subfamily is stat protein.
# Human liver HepG2 cells are transiently transfected with multiple reporter transcription units (MRTUs) in 6-well plates using FuGene 6 reagent (Roche; 3 ml FuGene/1 mg DNA). The MRTU constructs are regulated by a cis-regulating element (promoter). […] A major difference between the CIS and TRANS system is that in CIS activities of endogenous TFs are measured, whereas the TRANS assay evaluates changes in activities of exogenous, chimeric NR-Gal4 proteins. […] At the end of 24 hour incubation, total RNA was isolated using TriZol reagent (Invitrogen). The isolated RNA is then reverse-transcribed using oligo(dT) primer and Mo-MLV reverse transcriptase (Invitrogen) with DNAse I (Ambion) treatment for 30 min. The one-tenth of the produced cDNA was amplified by PCR using Taq DNA polymerase (Invitrogen) and two reporter sequence-specific primers. The PCR products were fluorescently labeled by primer extension with 6-arboxyfluorescein (6-FAM) 5'-labeled reporter sequence-specific primer (2 min at 95 C, 20 s at 68 C and 10 min at 72 C) and these products were digested with 5U of HpaI (New England Biolabs) for 2h at 37 C. The fragments were purified using Qiaquick PCR columns (Qiagen), analyzed on an ABI 3130xL genetic analyzer (Applied Biosystems) with peak positions identified by using a set of X-rhodamine (ROX)-labeled MapMarker1000 molecular weight standards (BioVentures). The raw capillary electrophoresis data was processed using Attagraph software (Attagene).
# Sequence of Signal transducer and activator of transcription 3 (Homo sapiens) (P40763 whole entry, looked up): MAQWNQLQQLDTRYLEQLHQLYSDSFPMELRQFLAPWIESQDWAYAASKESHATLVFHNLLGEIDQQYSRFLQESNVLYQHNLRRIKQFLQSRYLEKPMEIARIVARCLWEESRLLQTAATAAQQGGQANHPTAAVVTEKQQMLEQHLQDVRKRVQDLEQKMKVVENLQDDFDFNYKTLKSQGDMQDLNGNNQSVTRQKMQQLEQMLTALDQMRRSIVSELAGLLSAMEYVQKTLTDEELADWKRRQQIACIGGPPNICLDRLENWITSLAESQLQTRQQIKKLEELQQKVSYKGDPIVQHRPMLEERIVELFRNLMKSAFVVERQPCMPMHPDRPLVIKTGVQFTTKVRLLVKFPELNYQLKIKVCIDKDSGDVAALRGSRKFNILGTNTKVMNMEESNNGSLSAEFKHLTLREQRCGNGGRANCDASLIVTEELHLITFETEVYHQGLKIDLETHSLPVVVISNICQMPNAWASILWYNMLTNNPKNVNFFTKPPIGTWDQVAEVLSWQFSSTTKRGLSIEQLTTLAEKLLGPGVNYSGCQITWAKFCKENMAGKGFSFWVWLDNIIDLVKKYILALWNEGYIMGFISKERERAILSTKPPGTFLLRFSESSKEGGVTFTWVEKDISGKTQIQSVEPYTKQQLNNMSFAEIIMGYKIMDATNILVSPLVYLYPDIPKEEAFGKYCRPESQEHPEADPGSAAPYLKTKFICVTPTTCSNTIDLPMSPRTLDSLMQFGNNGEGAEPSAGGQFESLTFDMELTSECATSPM
row,Structure (SMILES),outcome
1,CCc1cccc(C)c1N(C(=O)C(=O)O)C(C)COC (stereo not given),inactive
2,O=S(=O)(Cl)C(F)(F)C(F)(F)C(F)(F)C(F)(F)C(F)(F)C(F)(F)C(F)(F)C(F)(F)F,inactive
3,CC(C)CC=C(C=O)c1ccccc1,inactive
4,O=C(O)CCC(F)(F)C(F)(F)C(F)(F)C(F)(F)C(F)(F)C(F)(F)C(F)(F)F,inactive
5,C[Si](C)O[Si](C)C,inactive
6,FC(F)(F)C(F)(F)C(F)(F)C(F)(F)C(F)(F)C(F)(F)C(F)(F)CCI,inactive
7,CC(C)OC=O,inactive
8,COC(=O)c1ccc(C=O)cc1,inactive
9,O=c1[nH]cccc1O,inactive
10,CCN(CCO)S(=O)(=O)C(F)(F)C(F)(F)C(F)(F)C(F)(F)C(F)(F)C(F)(F)C(F)(F)C(F)(F)F,inactive
11,CCn1c2ccccc2c2ccccc21,inactive
12,NS(=O)(=O)C(F)(F)C(F)(F)C(F)(F)C(F)(F)C(F)(F)C(F)(F)F,inactive
13,O=C(O)C(F)(F)C(F)(F)C(F)(F)C(=O)O,inactive
14,OCC(F)(F)C(F)(F)C(F)(F)CO,inactive
15,O=C1c2ccccc2C(=O)c2c(Cl)cccc21,inactive
16,O=C(Cl)C(F)(F)C(F)(F)C(F)(F)C(F)(F)C(F)(F)C(F)(F)C(F)(F)F,inactive
17,c1ccc(C[P+](c2ccccc2)(c2ccccc2)c2ccccc2)cc1,inactive
18,NC(=O)C(F)(F)C(F)(F)C(F)(F)C(F)(F)C(N)=O,inactive
19,N#CCCOCCC#N,inactive
20,CC(O)C#CC(C)O (stereo not given),inactive

row,Structure (SMILES),outcome
1,OCCCC(F)(F)C(F)(F)C(F)(F)C(F)(F)C(F)(F)C(F)(F)C(F)(F)C(F)(F)F,inactive
2,CC(C)=CCCC(C)O (stereo not given),inactive
3,O=C(O)C(F)(F)C(F)(F)C(F)(F)OC(F)(C(F)(F)F)C(F)(F)F,inactive
4,CCCCC(CC)COC(=O)c1ccc(N(C)C)cc1 (stereo not given),inactive
5,CCCCCCCCCCCCCCCCC,inactive
6,FC(F)(F)C(F)(F)C(F)(F)CC1CO1 (stereo not given),inactive
7,CCCCCCCCCCCC(=O)Cl,inactive
8,C[Si](Cl)(Cl)CCC(F)(F)C(F)(F)C(F)(F)C(F)(F)C(F)(F)C(F)(F)F,inactive
9,C=CCOC(=O)CC(C)C,inactive
10,CCCCCCCC/C=C\CCCCCCCC(=O)N(C)CC(=O)O,inactive
11,COCCC(=O)OC,inactive
12,CCN=c1cc2oc3cc(NCC)c(C)cc3c(-c3ccccc3C(=O)OCC)c-2cc1C,inactive
13,NC(O)(C(F)(F)F)C(F)(F)F,inactive
14,CCCC(=O)OCC(COC(=O)CCC)OC(=O)CCC,inactive
15,OC(O)C(F)(F)C(F)(F)F,inactive
16,CCc1cc(Cc2cc(CC)c(N)c(CC)c2)cc(CC)c1N,inactive
17,CCC/C=C/CO,inactive
18,CCOC(C=C(C)CCC=C(C)C)OCC,inactive
19,O=C1C=CC(=O)N1c1ccccc1,inactive
20,CCOC(=O)CCC(C)=O,inactive
